Experiment [1] is described as follows: binders of probe aFSTL3 on microarray, primary screen, stem cell growth factor project, biochemical, small-molecule microarray, fluorescence 635/667 (AID 1064).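 Further: measures binding of the biotinylated anti-FSTL3 antibody to printed compounds.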 To be noted: higher = more signal.
A short description of experiment [2]: binders from COS7 lysate, DM2A8 probe, primary screen, torsin A project, cell lysate, small-molecule microarray, fluorescence 635/667 (AID 1065). The following applies: higher = more signal, COS7 lysate expressing mutant human TOR1A.
Experiment [3] can be described thus: binders of probe aFGF2 on microarray, primary screen, stem cell growth factor project, biochemical, small-molecule microarray, fluorescence 635/667 (AID 1067).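 Further: measures binding of biotinylated aFGF2 protein to printed compounds on slides; z-score merges feature fluorescence and signal-to-noise across triplicate slides.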 To be noted: higher = more signal.
Experiment [4] is described as follows: binders of probe aFGF10 on microarray, primary screen, stem cell growth factor project, biochemical, small-molecule microarray, fluorescence 635/667 (AID 1071).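 Further: score merges 667 nm spot intensity and signal to noise from triplicate slides.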 To be noted: higher = more signal.
In experiment [5] the target is Neurogenic locus notch homolog protein 2 (Homo sapiens) (UniProt Q04721). Nature of the experiment: Notch2 binders on small-molecule microarrays, primary screen, biochemical, small-molecule microarray, 635 nm fluorescence, stem cell growth factors (AID 1073). To be noted: Notch2 binding, higher = more signal.
Experiment [6] concerns the target Pro-neuregulin-1, membrane-bound isoform (Homo sapiens) (UniProt Q02297). Nature of the experiment: NRG1 binders on small-molecule microarrays, primary screen, psychiatric disease protein project, biochemical, small-molecule microarray, fluorescence 635/667 (AID 1075).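 Further: score combines 667 nm spot fluorescence with signal to noise.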 To be noted: NRG1 binding, 635 nm fluorescence, higher = more signal.
The test system of experiment [7] is Neuregulin-1 EGF-like domain. Nature of the experiment: binders of neuregulin-1 EGF-like domain, primary screen, biochemical, small-molecule microarray, 635 nm fluorescence (AID 1081).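 Further: binding of the protein to compounds printed on small-molecule microarray slides.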 The following applies: small-molecule microarray binding, higher = more signal.
A short description of experiment [8]: FRG1 promoter luciferase signal modulators, primary screen, FRG1 inhibition for FSHD, cell-based, C2C12 myotubes, firefly/Renilla luciferase, luminescence (AID 1084). The following applies: higher = more signal, called active from +8 up or from −8 down.
Experiment [9] is described as follows: binders of probe aFST on microarray, primary screen, stem cell growth factor project, biochemical, small-molecule microarray, fluorescence 635/667 (AID 1086).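 Further: score merges 667 nm fluorescence with signal-to-noise of each printed compound spot.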 The following applies: higher = more signal.
Experiment [10] in a line: binders of probe aHhip on microarray, primary screen, stem cell growth factor project, biochemical, small-molecule microarray, fluorescence 635/667 (AID 1087).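 Further: score merges spot fluorescence at 667nm with spot signal to noise ratio.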 The following applies: higher = more signal.
The test system of experiment [11] is PRMT1 (protein arginine N-methyltransferase 1). Nature of the experiment: PRMT1 binders on small-molecule microarrays, primary screen, biochemical, small-molecule microarray, 635 nm fluorescence (AID 1088).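 Further: binding of Prmt1 protein to compounds spotted on small-molecule microarray slides.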 To be noted: small-molecule microarray binding, higher = more signal.
Experiment [12] in a line: yeast growth modulation, basal conditions, primary screen, YJM789 clinical isolate, OD600, 24 h (AID 1089).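 Further: growth of clinical yeast isolate S. cerevisiae YJM 789 seeded 1000 cells per well; test concentration not given here.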 The following applies: S. cerevisiae YJM789 growth, higher = more signal, called active from +8 up or from −8 down.
Experiment [13] in a line: fission yeast growth modulation, primary screen, strain 972, OD600, 24 h, no modulator (AID 1090).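 Further: basal condition with compound alone and no growth modifier present; test concentration not given here.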 To be noted: S. pombe 972 growth, higher = more signal, called active from +8 up or from −8 down.
Experiment [14] is described as follows: S. cerevisiae growth modulation with rapamycin, primary screen, strain BY4716, OD600, 96 h (AID 1091). Further: test concentration not given here. The following applies: higher = more signal, called active from +8 up or from −8 down.
For experiment [15], the target named is Torsin-1A-interacting protein 2 (Homo sapiens) (UniProt Q8NFQ8). As to the kind of experiment: LULL1 binders on small-molecule microarray, primary screen, cell lysate, human LULL1 lysate, 635/667 nm fluorescence (AID 1092).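 Further: probe is lysate of COS7 cells overexpressing human LULL1; score merges per-feature 667 nm fluorescence with signal-to-noise.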 To be noted: hLULL1 lysate binding, 635 nm fluorescence, higher = more signal.
Experiment [16] is described as follows: E. coli growth modulation, two-sided OD650, primary screen, E. coli filamentation project, strain DRC41, 24 h (AID 1093).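 Further: MC1000 strain lacking acrAB efflux and sulA so SOS filamentation is blocked; test concentration not given here.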 To be noted: OD650, 24 h, higher = more signal, called active from +8 up or from −8 down.
Experiment [17] can be described thus: small-molecule microarray binders of probe aLefty2, primary screen, biochemical, biotinylated probe, 635/667 nm fluorescence (AID 1094).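 Further: score merges spot fluorescence near 667 nm with spot signal-to-noise ratio.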 The following applies: higher = more signal.
Experiment [18] concerns Noggin (protein binding on small-molecule microarray). Nature of the experiment: Noggin binders on small-molecule microarray, primary screen, biochemical, 635/667 nm fluorescence (AID 1095).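 Further: score merges 667 nm feature fluorescence with signal to noise over triplicate slides.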 The following applies: 635 nm fluorescence, higher = more signal.
Experiment [19] deals with Neurogenic locus notch homolog protein 3 (Homo sapiens) (UniProt Q9UM47). Nature of the experiment: NOTCH3 binders on small-molecule microarray, primary screen, biochemical, 635/667 nm fluorescence (AID 1096). To be noted: NOTCH3 binding, 635 nm fluorescence, higher = more signal.
Experiment [20] can be described thus: small-molecule microarray binders of probe aEGFR, primary screen, biochemical, biotinylated probe, 635/667 nm fluorescence (AID 1097).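 Further: probe is a biotinylated anti-EGFR antibody binding compounds printed on slides; score combines fluorescence near 667 nm and signal to noise of each spot.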 The following applies: higher = more signal.

The source made the active and inactive calls.

Chain of Neurogenic locus notch homolog protein 2 (Homo sapiens) (Q04721 whole entry, looked up, canonical isoform): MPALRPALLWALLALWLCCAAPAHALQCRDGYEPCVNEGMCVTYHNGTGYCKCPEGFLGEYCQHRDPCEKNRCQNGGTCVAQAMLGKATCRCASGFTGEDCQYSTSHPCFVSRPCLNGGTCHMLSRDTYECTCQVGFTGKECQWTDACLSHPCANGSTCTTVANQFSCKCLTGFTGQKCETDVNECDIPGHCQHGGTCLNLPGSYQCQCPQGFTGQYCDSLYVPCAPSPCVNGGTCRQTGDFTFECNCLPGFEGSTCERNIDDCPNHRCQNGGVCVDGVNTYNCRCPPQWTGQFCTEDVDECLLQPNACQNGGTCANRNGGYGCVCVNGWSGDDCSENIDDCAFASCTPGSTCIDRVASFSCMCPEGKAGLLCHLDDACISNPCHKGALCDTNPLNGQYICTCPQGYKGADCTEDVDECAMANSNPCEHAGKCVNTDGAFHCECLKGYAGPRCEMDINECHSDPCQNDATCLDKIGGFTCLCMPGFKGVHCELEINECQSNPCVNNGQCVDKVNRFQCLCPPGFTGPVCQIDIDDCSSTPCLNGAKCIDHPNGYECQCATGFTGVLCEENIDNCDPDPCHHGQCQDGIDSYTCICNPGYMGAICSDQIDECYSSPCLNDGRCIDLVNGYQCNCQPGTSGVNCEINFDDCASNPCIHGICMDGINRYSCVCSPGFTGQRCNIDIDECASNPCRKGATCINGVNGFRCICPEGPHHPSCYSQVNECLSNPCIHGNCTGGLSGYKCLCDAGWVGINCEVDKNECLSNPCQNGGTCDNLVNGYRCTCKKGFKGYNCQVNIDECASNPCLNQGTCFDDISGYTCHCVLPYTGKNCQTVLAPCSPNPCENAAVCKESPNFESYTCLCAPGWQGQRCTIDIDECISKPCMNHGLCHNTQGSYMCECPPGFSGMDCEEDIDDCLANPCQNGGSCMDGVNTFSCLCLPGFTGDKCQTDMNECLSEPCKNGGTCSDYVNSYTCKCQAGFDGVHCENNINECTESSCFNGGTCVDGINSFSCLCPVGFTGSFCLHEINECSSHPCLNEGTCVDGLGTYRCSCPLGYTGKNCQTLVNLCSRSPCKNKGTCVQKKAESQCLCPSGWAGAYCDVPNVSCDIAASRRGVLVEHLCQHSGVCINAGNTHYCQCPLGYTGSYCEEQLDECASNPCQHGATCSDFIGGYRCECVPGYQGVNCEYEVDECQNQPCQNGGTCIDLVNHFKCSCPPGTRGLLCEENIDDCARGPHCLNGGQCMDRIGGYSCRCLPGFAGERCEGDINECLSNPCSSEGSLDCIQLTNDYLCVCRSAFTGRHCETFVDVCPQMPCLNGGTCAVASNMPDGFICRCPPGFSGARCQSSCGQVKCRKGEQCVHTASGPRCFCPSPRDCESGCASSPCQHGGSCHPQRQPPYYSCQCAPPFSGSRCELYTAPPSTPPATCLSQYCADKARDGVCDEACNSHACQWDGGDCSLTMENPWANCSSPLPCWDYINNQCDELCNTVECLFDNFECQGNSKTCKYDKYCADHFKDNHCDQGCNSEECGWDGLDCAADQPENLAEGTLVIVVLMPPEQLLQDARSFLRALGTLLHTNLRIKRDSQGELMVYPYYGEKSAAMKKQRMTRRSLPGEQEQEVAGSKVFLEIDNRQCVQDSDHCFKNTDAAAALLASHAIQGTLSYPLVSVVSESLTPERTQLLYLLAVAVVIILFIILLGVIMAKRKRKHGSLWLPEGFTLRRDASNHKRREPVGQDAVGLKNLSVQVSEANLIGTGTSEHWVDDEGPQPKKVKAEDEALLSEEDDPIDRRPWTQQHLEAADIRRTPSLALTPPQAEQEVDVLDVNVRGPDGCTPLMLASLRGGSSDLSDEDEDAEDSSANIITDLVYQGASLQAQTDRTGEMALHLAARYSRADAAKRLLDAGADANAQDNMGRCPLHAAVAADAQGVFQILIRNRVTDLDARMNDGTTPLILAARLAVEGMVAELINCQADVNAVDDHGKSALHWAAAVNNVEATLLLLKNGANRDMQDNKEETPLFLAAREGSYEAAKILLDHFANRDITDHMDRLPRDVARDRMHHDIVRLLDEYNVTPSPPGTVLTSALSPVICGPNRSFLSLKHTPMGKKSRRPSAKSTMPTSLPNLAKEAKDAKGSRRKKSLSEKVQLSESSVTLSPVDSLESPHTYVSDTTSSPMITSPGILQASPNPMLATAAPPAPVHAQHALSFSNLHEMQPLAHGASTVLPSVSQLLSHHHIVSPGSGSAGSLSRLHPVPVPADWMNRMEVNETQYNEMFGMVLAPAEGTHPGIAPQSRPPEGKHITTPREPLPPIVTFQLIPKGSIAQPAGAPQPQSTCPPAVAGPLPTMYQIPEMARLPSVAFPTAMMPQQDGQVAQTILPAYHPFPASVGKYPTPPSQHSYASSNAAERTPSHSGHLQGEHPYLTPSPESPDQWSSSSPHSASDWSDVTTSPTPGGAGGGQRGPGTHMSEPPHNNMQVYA
Chain of Torsin-1A-interacting protein 2 (Homo sapiens) (Q8NFQ8 whole entry, looked up): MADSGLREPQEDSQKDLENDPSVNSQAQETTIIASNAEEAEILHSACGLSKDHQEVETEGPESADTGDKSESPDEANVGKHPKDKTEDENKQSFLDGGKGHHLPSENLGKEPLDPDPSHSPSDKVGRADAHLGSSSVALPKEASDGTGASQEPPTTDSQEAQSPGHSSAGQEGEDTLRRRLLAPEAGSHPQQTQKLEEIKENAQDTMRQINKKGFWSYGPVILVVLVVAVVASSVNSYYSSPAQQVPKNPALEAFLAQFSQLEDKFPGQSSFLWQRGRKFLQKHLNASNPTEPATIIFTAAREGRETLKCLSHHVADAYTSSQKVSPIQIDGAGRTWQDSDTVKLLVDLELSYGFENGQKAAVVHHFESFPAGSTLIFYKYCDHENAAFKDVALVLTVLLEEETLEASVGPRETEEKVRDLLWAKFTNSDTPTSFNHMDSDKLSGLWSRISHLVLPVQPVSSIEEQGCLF
Chain of Pro-neuregulin-1, membrane-bound isoform (Homo sapiens) (Q02297 whole entry, looked up, the tested form may be a part, canonical isoform): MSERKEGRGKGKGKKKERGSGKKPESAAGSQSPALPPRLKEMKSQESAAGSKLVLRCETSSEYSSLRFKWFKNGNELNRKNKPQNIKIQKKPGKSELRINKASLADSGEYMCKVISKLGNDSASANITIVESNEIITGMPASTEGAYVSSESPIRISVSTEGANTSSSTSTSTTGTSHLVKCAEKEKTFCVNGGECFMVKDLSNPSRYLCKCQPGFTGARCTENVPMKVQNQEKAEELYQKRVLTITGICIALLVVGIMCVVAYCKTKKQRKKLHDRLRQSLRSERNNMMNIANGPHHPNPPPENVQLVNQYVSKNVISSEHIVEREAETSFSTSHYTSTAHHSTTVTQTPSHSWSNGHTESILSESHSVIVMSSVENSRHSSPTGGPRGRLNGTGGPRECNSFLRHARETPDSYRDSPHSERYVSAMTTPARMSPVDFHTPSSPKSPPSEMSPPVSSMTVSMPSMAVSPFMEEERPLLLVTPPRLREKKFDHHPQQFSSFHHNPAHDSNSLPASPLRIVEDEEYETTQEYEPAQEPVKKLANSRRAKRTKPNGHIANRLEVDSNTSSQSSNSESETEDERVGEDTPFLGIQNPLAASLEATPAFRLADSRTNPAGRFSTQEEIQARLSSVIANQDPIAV

Consider `COCCCNC(=O)[C@@]1(CCC(=O)OC(C)(C)C)N=C(c2ccc(OCCCO)cc2)O[C@H]1c1ccccc1N=[N+]=[N-]`, for which the composite z-score was 0.913 in experiment [1]; 1.5 in experiment [2]; 0.0999 in experiment [3]; 1.14 in [4]; 1.41 in experiment [5]; 1.9 in experiment [6]. In addition, the composite z-score in experiment [7] is 1.4; in experiment [9], 1.03; in [10], 0.0053; in [11], 1.27; in [15] it was 3.13; in [17], 0.644. The composite z-score in [18] is -0.0445; in experiment [19] it was 0.377; in experiment [20], 0.458. The z-score in [8] was 2.62 (inactive); in experiment [12], -0.197 (inactive); in [13], 0.362 (inactive); in experiment [14] it was -0.875 (inactive); in [16], 1.21 (inactive).
On to `O=C1C[C@]2(c3ccc([N+](=O)[O-])cc3)C(=O)N(C3CC3)c3cc(CO)ccc3[C@H]2N1CC12CC3CC(CC(C3)C1)C2`, for which the composite z-score in [1] is -0.224; in experiment [2] it was -0.622; in experiment [3], -0.0825; in experiment [4], -0.0253; in experiment [5], -0.562; in experiment [6], -0.0609. Besides, the composite z-score is -0.5 in experiment [7]; 0.0196 in [9]; -0.258 in [10]; 0.739 in [11]; 1.87 in [15]; -0.171 in experiment [17]. In addition, the values for the composite z-score in experiment [18], in experiment [19] and in experiment [20] were -1.02, -0.466 and -0.228, respectively. The z-score was -0.0608 (inactive) in [8]; -0.263 (inactive) in experiment [12]; 0.436 (inactive) in experiment [13]; -0.574 (inactive) in experiment [14]; -1.29 (inactive) in [16].
For the compound `C=CC[C@@]1(C(=O)NCCCOC)N=C(c2ccc(OCCCO)cc2)O[C@@H]1c1ccccc1`, the composite z-score in [1] is 0.513; in experiment [2], 1.09; in experiment [3], 0.0679; in [4], -0.562; in experiment [5], -0.0215; in [6] it was 1.84. The composite z-score came out at 1.15 in experiment [7]; 0.74 in [9]; 0.712 in experiment [10]; 1.24 in experiment [11]; 3.37 in experiment [15]; 0.211 in experiment [17]. The composite z-score in experiment [18] is 0.0729; in experiment [19], -0.741; in experiment [20], 0.0353. Further, the z-score in experiment [8] was -1.24 (inactive); in experiment [12], -3.84 (inactive); in [13], -1.61 (inactive); in [14], -0.725 (inactive); in experiment [16], 0.734 (inactive).
Regarding `CCOC(=O)C[C@H]1[C@H](OC(=O)c2ccc(-c3ccccc3)cc2)[C@@H](NC(=O)CC(C)C)c2cc(OCCCO)ccc2N1C(=O)c1ccc2ccccc2n1`, the composite z-score was -0.459 in experiment [1]; 0.176 in experiment [2]; -0.149 in experiment [3]; 0.205 in [4]; 0.458 in [5]; 0.491 in experiment [6]. The composite z-score in experiment [7] is 0.76; in experiment [9], 0.185; in experiment [10], 0.1; in [11], -0.069; in experiment [15], 1.15; in experiment [17], -0.145. The composite z-score is 0.481 in experiment [18], 0.753 in experiment [19] and -0.0828 in experiment [20]. In addition, the z-score in experiment [8] is 0.375 (inactive); in experiment [12], -1.13 (inactive); in experiment [13], -0.832 (inactive); in [14], -0.656 (inactive); in experiment [16], -0.0583 (inactive).
For the compound `CCCCN1CC=CC23O[C@@H]4/C=C\CCCOC(=O)C4[C@H]2C(=O)N(CCO)[C@@H]3C1=O` (stereo not given in full), the composite z-score in experiment [1] is 0.33; in experiment [2] it was -1.37; in experiment [3] it was -0.19; in experiment [4], -0.615; in [5], -0.913; in experiment [6] it was 0.441. The composite z-score in [7] is 1.61; in [9] it was -1; in [10], -0.271; in experiment [11], -0.328; in experiment [15] it was 3.01; in experiment [17], -0.212. Moreover, the results for the composite z-score in experiment [18], in experiment [19] and in experiment [20] were -1.03, -0.968 and -0.385, respectively. The z-score in experiment [8] was -0.0657 (inactive); in experiment [12] it was 0.812 (inactive); in [13], -0.0784 (inactive); in experiment [14], -0.0859 (inactive); in experiment [16] it was 2.12 (inactive).
In the case of `CCOC(=O)C[C@H]1[C@H](OC(=O)c2ccc(C(=O)c3ccccc3)cc2)[C@@H](NC(=O)CC(C)C)c2cc(OCCCO)ccc2N1C(=O)c1ccccc1`, the composite z-score in experiment [1] was -0.399; in experiment [2], 0.275; in experiment [3], -0.0266; in experiment [4] it was 0.542; in experiment [5], 1.2; in [6], 0.807. Further, the composite z-score worked out at 0.996 in experiment [7]; 0.766 in experiment [9]; 0.0129 in [10]; 1.34 in [11]; 2.03 in [15]; 0.0769 in experiment [17]. Besides, the composite z-score in [18] is 0.937; in experiment [19], 0.961; in experiment [20], 0.0807. In addition, the z-score in experiment [8] is -0.16 (inactive); in [12] it was -0.327 (inactive); in experiment [13], -0.333 (inactive); in experiment [14], 0.276 (inactive); in experiment [16], -0.747 (inactive).

The values are drawn from PubChem BioAssay.
